Results reported in the supplement of paper PMC12282887.
± gives the standard deviation of the averaged measurements.

Legend:
Test in all cases: promoter activity interaction Z-score (Lux/OD deviation from empty-vector control); higher = stronger promoter induction by the compound
[1] = tested on: E. coli BW25113 acrABp lux reporter
Summary of the method: (§1)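 Wild-type E. coli BW25113 and three single-gene deletion strains, each carrying a low-copy luxCDABE promoter reporter, were grown at 37°C in 40 µl LB Lennox per well of a 384-well plate. Every compound was applied at four 1:2 dilutions in biological duplicates, and OD600 and luminescence were read every 30 min for 12 h. Integration covered 0–8 h for wild type and 1–9 h for deletion strains, and wells under 10% of the median growth value were removed. Scores are Z-transformed residuals of growth-normalised luminescence fitted against a control.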

[2] = tested on: E. coli BW25113 marRABp lux reporter
Summary of the method: as §1

[3] = tested on: E. coli BW25113 micFp lux reporter
Summary of the method: as §1

[4] = tested on: E. coli BW25113 ompFp lux reporter
Summary of the method: as §1

[5] = tested on: E. coli BW25113 robp lux reporter
Summary of the method: as §1

[6] = tested on: E. coli BW25113 soxSp lux reporter
Summary of the method: as §1

[7] = tested on: E. coli BW25113 tolCp lux reporter
Summary of the method: as §1

[8] = 40.6 µg/ml, genetic background: wild type
[9] = 40.6 µg/ml, genetic background: ΔmarA
[10] = 40.6 µg/ml, genetic background: Δrob
[11] = 40.6 µg/ml, genetic background: ΔsoxS
[12] = 81.1 µg/ml, genetic background: wild type
[13] = 81.1 µg/ml, genetic background: ΔmarA
[14] = 81.1 µg/ml, genetic background: Δrob
[15] = 81.1 µg/ml, genetic background: ΔsoxS
[16] = 162.2 µg/ml, genetic background: wild type
[17] = 162.2 µg/ml, genetic background: ΔmarA
[18] = 162.2 µg/ml, genetic background: Δrob
[19] = 162.2 µg/ml, genetic background: ΔsoxS
[20] = 324.4 µg/ml, genetic background: wild type
[21] = 324.4 µg/ml, genetic background: ΔmarA
[22] = 324.4 µg/ml, genetic background: Δrob
[23] = 324.4 µg/ml, genetic background: ΔsoxS

Q: Which “promoter activity interaction Z-score” value [1, 8] does the source give for `C=C[C@H]1CN2CC[C@H]1C[C@H]2[C@H](O)c1ccnc2ccc(OC)cc12` [Quinine] here?
A: -0.0276 ± 0.14

Q: What about the “promoter activity interaction Z-score” value [1, 9] of the same molecule?
A: 0.379 ± 1.7

Q: What about the “promoter activity interaction Z-score” value [1, 10] of the same molecule?
A: -0.214 ± 0.025

Q: And the “promoter activity interaction Z-score” value [1, 11]?
A: -0.207 ± 0.36

Q: And the “promoter activity interaction Z-score” value [1, 12]?
A: -0.0617 ± 0.23

Q: And the “promoter activity interaction Z-score” value [1, 13]?
A: 0.66 ± 0.57

Q: And the “promoter activity interaction Z-score” value [1, 14]?
A: -0.0693 ± 0.15

Q: What about the “promoter activity interaction Z-score” value [1, 15] of the same molecule?
A: 0.146 ± 0.074

Q: And the “promoter activity interaction Z-score” value [1, 16]?
A: -0.321 ± 0.19

Q: What about the “promoter activity interaction Z-score” value [1, 17] of the same molecule?
A: -0.122 ± 1

Q: And the “promoter activity interaction Z-score” value [1, 18]?
A: 0.00483 ± 0.12

Q: And the “promoter activity interaction Z-score” value [1, 19]?
A: -0.386 ± 0.088

Q: And the “promoter activity interaction Z-score” value [1, 20]?
A: -0.269 ± 0.44

Q: And the “promoter activity interaction Z-score” value [1, 21]?
A: -0.173 ± 0.094

Q: What about the “promoter activity interaction Z-score” value [1, 22] of the same molecule?
A: 0.046 ± 0.023

Q: What about the “promoter activity interaction Z-score” value [1, 23] of the same molecule?
A: -0.181 ± 0.2

Q: What about the “promoter activity interaction Z-score” value [2, 8] of the same molecule?
A: 0.0904 ± 0.38

Q: And the “promoter activity interaction Z-score” value [2, 9]?
A: -0.307 ± 0.24

Q: What about the “promoter activity interaction Z-score” value [2, 10] of the same molecule?
A: -0.00554 ± 0.082

Q: What about the “promoter activity interaction Z-score” value [2, 11] of the same molecule?
A: -0.106 ± 0.073

Q: What about the “promoter activity interaction Z-score” value [2, 12] of the same molecule?
A: -0.119 ± 0.029

Q: And the “promoter activity interaction Z-score” value [2, 13]?
A: 0.197 ± 0.19

Q: And the “promoter activity interaction Z-score” value [2, 14]?
A: -0.0844 ± 0.1

Q: And the “promoter activity interaction Z-score” value [2, 15]?
A: 0.0817 ± 0.18

Q: What about the “promoter activity interaction Z-score” value [2, 16] of the same molecule?
A: -0.16 ± 0.05

Q: And the “promoter activity interaction Z-score” value [2, 17]?
A: 0.254 ± 0.062

Q: What about the “promoter activity interaction Z-score” value [2, 18] of the same molecule?
A: -0.151 ± 0.3

Q: And the “promoter activity interaction Z-score” value [2, 19]?
A: -0.0309 ± 0.098

Q: What about the “promoter activity interaction Z-score” value [2, 20] of the same molecule?
A: 1.1 ± 0.12

Q: What about the “promoter activity interaction Z-score” value [2, 21] of the same molecule?
A: 1.18 ± 0.12

Q: And the “promoter activity interaction Z-score” value [2, 22]?
A: -0.164 ± 0.17

Q: And the “promoter activity interaction Z-score” value [2, 23]?
A: 0.579 ± 0.51

Q: What about the “promoter activity interaction Z-score” value [3, 8] of the same molecule?
A: 0.322 ± 0.35

Q: What about the “promoter activity interaction Z-score” value [3, 9] of the same molecule?
A: 0.0116 ± 0.1

Q: What about the “promoter activity interaction Z-score” value [3, 10] of the same molecule?
A: -0.133 ± 0.038

Q: What about the “promoter activity interaction Z-score” value [3, 11] of the same molecule?
A: -0.0747 ± 0.16

Q: And the “promoter activity interaction Z-score” value [3, 12]?
A: 0.106 ± 0.04

Q: And the “promoter activity interaction Z-score” value [3, 13]?
A: 0.118 ± 0.17

Q: And the “promoter activity interaction Z-score” value [3, 14]?
A: -0.0678 ± 0.18

Q: What about the “promoter activity interaction Z-score” value [3, 15] of the same molecule?
A: 0.253 ± 0.078

Q: What about the “promoter activity interaction Z-score” value [3, 16] of the same molecule?
A: 0.0719 ± 0.29

Q: What about the “promoter activity interaction Z-score” value [3, 17] of the same molecule?
A: 0.23 ± 0.0035

Q: What about the “promoter activity interaction Z-score” value [3, 18] of the same molecule?
A: 0.137 ± 0.068

Q: What about the “promoter activity interaction Z-score” value [3, 19] of the same molecule?
A: 0.356 ± 0.086

Q: And the “promoter activity interaction Z-score” value [3, 20]?
A: 0.7474 ± 0.0019

Q: What about the “promoter activity interaction Z-score” value [3, 21] of the same molecule?
A: 0.582 ± 0.025

Q: What about the “promoter activity interaction Z-score” value [3, 22] of the same molecule?
A: 0.201 ± 0.17

Q: What about the “promoter activity interaction Z-score” value [3, 23] of the same molecule?
A: 1.13 ± 0.047

Q: And the “promoter activity interaction Z-score” value [4, 8]?
A: 0.0547 ± 0.22

Q: What about the “promoter activity interaction Z-score” value [4, 9] of the same molecule?
A: -0.33 ± 0.1

Q: And the “promoter activity interaction Z-score” value [4, 10]?
A: -0.566 ± 0.33

Q: What about the “promoter activity interaction Z-score” value [4, 11] of the same molecule?
A: 0.39 ± 0.047

Q: What about the “promoter activity interaction Z-score” value [4, 12] of the same molecule?
A: -0.0322 ± 0.074

Q: And the “promoter activity interaction Z-score” value [4, 13]?
A: 0.401 ± 0.48

Q: And the “promoter activity interaction Z-score” value [4, 14]?
A: 0.0636 ± 0.022

Q: What about the “promoter activity interaction Z-score” value [4, 15] of the same molecule?
A: 0.369 ± 0.07

Q: And the “promoter activity interaction Z-score” value [4, 16]?
A: -0.435 ± 0.35

Q: What about the “promoter activity interaction Z-score” value [4, 17] of the same molecule?
A: -0.0896 ± 0.32

Q: And the “promoter activity interaction Z-score” value [4, 18]?
A: 0.318 ± 0.14

Q: What about the “promoter activity interaction Z-score” value [4, 19] of the same molecule?
A: -0.194 ± 0.092

Q: And the “promoter activity interaction Z-score” value [4, 20]?
A: -0.15 ± 0.097

Q: And the “promoter activity interaction Z-score” value [4, 21]?
A: 0.352 ± 0.51

Q: And the “promoter activity interaction Z-score” value [4, 22]?
A: -0.0516 ± 0.19

Q: And the “promoter activity interaction Z-score” value [4, 23]?
A: -0.0712 ± 0.12

Q: What about the “promoter activity interaction Z-score” value [5, 8] of the same molecule?
A: 0.233 ± 0.19

Q: And the “promoter activity interaction Z-score” value [5, 9]?
A: -0.32 ± 0.61

Q: And the “promoter activity interaction Z-score” value [5, 10]?
A: -0.0483 ± 0.15

Q: And the “promoter activity interaction Z-score” value [5, 11]?
A: 0.121 ± 0.51

Q: And the “promoter activity interaction Z-score” value [5, 12]?
A: -0.103 ± 0.11

Q: What about the “promoter activity interaction Z-score” value [5, 13] of the same molecule?
A: 0.432 ± 0.065

Q: What about the “promoter activity interaction Z-score” value [5, 14] of the same molecule?
A: 0.674 ± 0.12

Q: And the “promoter activity interaction Z-score” value [5, 15]?
A: 0.933 ± 0.31

Q: And the “promoter activity interaction Z-score” value [5, 16]?
A: -0.361 ± 0.36

Q: What about the “promoter activity interaction Z-score” value [5, 17] of the same molecule?
A: 0.246 ± 0.82

Q: And the “promoter activity interaction Z-score” value [5, 18]?
A: 0.504 ± 0.18

Q: And the “promoter activity interaction Z-score” value [5, 19]?
A: 0.352 ± 0.57

Q: What about the “promoter activity interaction Z-score” value [5, 20] of the same molecule?
A: -0.236 ± 0.25

Q: What about the “promoter activity interaction Z-score” value [5, 21] of the same molecule?
A: 0.371 ± 0.84

Q: And the “promoter activity interaction Z-score” value [5, 22]?
A: 0.206 ± 0.3

Q: What about the “promoter activity interaction Z-score” value [5, 23] of the same molecule?
A: -0.277 ± 1.1

Q: What about the “promoter activity interaction Z-score” value [6, 8] of the same molecule?
A: -0.2102 ± 0.00085

Q: What about the “promoter activity interaction Z-score” value [6, 9] of the same molecule?
A: -0.278 ± 0.015

Q: And the “promoter activity interaction Z-score” value [6, 10]?
A: -0.273 ± 0.13

Q: And the “promoter activity interaction Z-score” value [6, 11]?
A: -0.121 ± 0.17

Q: What about the “promoter activity interaction Z-score” value [6, 12] of the same molecule?
A: -0.286 ± 0.043

Q: And the “promoter activity interaction Z-score” value [6, 13]?
A: -0.134 ± 0.031

Q: What about the “promoter activity interaction Z-score” value [6, 14] of the same molecule?
A: -0.188 ± 0.032

Q: And the “promoter activity interaction Z-score” value [6, 15]?
A: -0.041 ± 0.2

Q: And the “promoter activity interaction Z-score” value [6, 16]?
A: -0.297 ± 0.031

Q: What about the “promoter activity interaction Z-score” value [6, 17] of the same molecule?
A: -0.177 ± 0.0058

Q: What about the “promoter activity interaction Z-score” value [6, 18] of the same molecule?
A: 0.0402 ± 0.16

Q: What about the “promoter activity interaction Z-score” value [6, 19] of the same molecule?
A: -0.15 ± 0.37

Q: What about the “promoter activity interaction Z-score” value [6, 20] of the same molecule?
A: -0.241 ± 0.021

Q: What about the “promoter activity interaction Z-score” value [6, 21] of the same molecule?
A: -0.171 ± 0.066

Q: What about the “promoter activity interaction Z-score” value [6, 22] of the same molecule?
A: -0.243 ± 0.11

Q: And the “promoter activity interaction Z-score” value [6, 23]?
A: -0.272 ± 0.35

Q: And the “promoter activity interaction Z-score” value [7, 8]?
A: -0.906 ± 1

Q: And the “promoter activity interaction Z-score” value [7, 9]?
A: -0.418 ± 0.34

Q: And the “promoter activity interaction Z-score” value [7, 10]?
A: 0.214 ± 1.5

Q: And the “promoter activity interaction Z-score” value [7, 11]?
A: -0.701 ± 0.52

Q: And the “promoter activity interaction Z-score” value [7, 12]?
A: -0.18 ± 0.28

Q: And the “promoter activity interaction Z-score” value [7, 13]?
A: 0.28 ± 0.4

Q: And the “promoter activity interaction Z-score” value [7, 14]?
A: -0.738 ± 0.76

Q: And the “promoter activity interaction Z-score” value [7, 15]?
A: -0.512 ± 0.23

Q: What about the “promoter activity interaction Z-score” value [7, 16] of the same molecule?
A: -0.157 ± 0.39

Q: And the “promoter activity interaction Z-score” value [7, 17]?
A: 0.0619 ± 0.15

Q: And the “promoter activity interaction Z-score” value [7, 18]?
A: -0.0757 ± 0.051

Q: And the “promoter activity interaction Z-score” value [7, 19]?
A: -0.611 ± 1.3

Q: And the “promoter activity interaction Z-score” value [7, 20]?
A: -0.913 ± 0.14

Q: What about the “promoter activity interaction Z-score” value [7, 21] of the same molecule?
A: 0.586 ± 1.1

Q: What about the “promoter activity interaction Z-score” value [7, 22] of the same molecule?
A: -0.0963 ± 1.2

Q: And the “promoter activity interaction Z-score” value [7, 23]?
A: 0.127 ± 0.016
